# Screening data as filed in PubChem.
# Mtb BioA inh: blocks M. tuberculosis BioA enzyme activity; purified M. tuberculosis BioA enzyme, plate reader; inhibition, % at 9.99 µM; 360,000 tested, 0.096% active; AID 602481; in the data active = inhibition above about 40%; inconclusive = no clear call, values can overlap the other calls
# FadD28 FP inh: inhibitors of Mycobacterium tuberculosis FadD28 bisubstrate binding; FadD28 bisubstrate probe binding, fluorescence polarization; inhibition, % at 12.5 µM; 360,000 tested, 0.22% active; in the data active = inhibition above about 8.5%, passing the limit was not always enough; inconclusive = no clear call, values can overlap the other calls
# PfHsp40 yeast: compounds rescuing yeast from Plasmodium falciparum HSP40 toxicity | S. cerevisiae expressing PfHsp40, growth rescue, ATP luminescence | growth rescue, % at 12.5 µM | 340,000 tested, 0.68% active | AID 504582; in the data active = growth rescue above about 28%, passing the limit was not always enough; inconclusive = no clear call, values can overlap the other calls;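 note: yeast W303a lacking pdr1 and pdr3 grown in galactose medium; growth measured after three days at 30 °C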
# Y pestis TopoI: Y. pestis Topo-I inhibition via cleavage products. Y. pestis Topo-I cleavage product accumulation, plate reader. activity, % at 10 µM. 360,000 tested, 0.064% active. AID 504884; in the data active = activity above about 50%, passing the limit was not always enough; inconclusive = no clear call, values can overlap the other calls
# PrP 5UTR inh: suppresses PrP 5' UTR mRNA reporter expression; cell-based PrP 5' UTR mRNA reporter, plate reader; 340,000 tested, 0.35% active; inhibition, % (test concentration not listed); AID 488862; in the data active = inhibition above about 52%; note: 0 = median of the neutral control wells
# Starred values were filed as active, the others as inactive; ? = inconclusive; . = no result given; + = active, no number. The list is not random: actives were taken first. Their share in the collection is about 1.1%.
SMILES,Mtb BioA inh,FadD28 FP inh,PfHsp40 yeast,Y pestis TopoI,PrP 5UTR inh
CC(OC(=O)c1cc2sccc2n1C)C(=O)NCC1CCCO1 (configuration not stated),-1,-1,106*,-1,1
CCN(CC)c1ccc(C(NC(=O)C(C)C)c2ccc3cccnc3c2O)cc1 (configuration not stated),0,-3,.,-4,.
Cc1ccc(S(=O)(=O)Nc2ccc3c(c2)CC(=O)N([C@H](C)CO)C[C@H](C)[C@H](CN(C)C(=O)Nc2cccc4ccccc24)O3)cc1,-6,.,.,.,.
COC1(OC)N=C(N)C2(C#N)C(c3ccccc3)NC(C)=CC12C#N (configuration not stated),.,-3,0,0,-13
C[C@@H]1CCCCO[C@H](CN(C)Cc2ccc3c(c2)OCO3)[C@H](C)CN([C@H](C)CO)C(=O)c2cc(NC(=O)C3CCCCC3)ccc2O1,-1,.,.,.,.
Oc1ccc2ccccc2c1C=NC1CCCCC1,.,1,0,4,-2
O=C1NC(=S)N(C2CC2)C(=O)/C1=C/c1ccc2c(c1)CCN2CCCCl,-1,2,63*,-7,-17
O=C(/C=C/c1ccccc1)Nc1cc(NC(=O)/C=C/c2ccccc2)cc(C(=O)O)c1,3,-32,2,-8,-14
Cc1cc(C)cc(NC(=O)c2nccnc2C(=O)O)c1,0,1,0,0,-4
CC(C)COc1ccc(CNC(=S)NCc2ccccc2)cc1,-1,2,51*,19,0
CN(C)CC(=O)N[C@@H]1CC[C@H](CC(=O)NCCN2CCCCC2)O[C@H]1CO,-3,.,.,.,.
O=C(c1nnsc1S(=O)(=O)c1ccc(Cl)cc1)N1CCOCC1,.,-1,-1,0,6
COC(=O)/C=C/c1ccccc1S(=O)(=O)N(Cc1ccccc1)Cc1ccco1,-5,-2,0,57*,-22
CN(C)CCCNC(=O)C[C@H]1CC[C@H](NS(=O)(=O)c2ccccc2)[C@H](CO)O1,4,.,.,.,.
CO[C@H]1CN(C)C(=O)c2cc(NC(=O)Nc3ccccc3F)ccc2OC[C@H](C)N(C(C)=O)C[C@H]1C,-1,.,.,.,.
CCN(CC)c1ccc(/C=C(\C#N)C(N)=O)cc1,.,1,0,0,-8
Cc1noc(C)c1NC(=O)N(C)C[C@@H]1Oc2c(NC(=O)C3CCOCC3)cccc2C(=O)N([C@H](C)CO)C[C@@H]1C,0,.,.,.,.
O=C(Nc1ccccc1)c1cccc(C(F)(F)F)c1,.,0,0,-3,-12
O=C(NC(C(=O)N/N=C/c1cc([N+](=O)[O-])ccc1O)c1n[nH]c(=O)c2ccccc12)c1ccccc1 (configuration not stated),.,-2,82*,-1,-11
C=CCn1c(SCn2nnc3ccccc3c2=O)nnc1-c1ccc(Br)cc1,0,2,114*,5,-15
Clc1ccccc1/C=N/NC1=Nc2cccc3cccc1c23,.,-3,0,5,-149
CCN(C(C)=O)c1cnc(C=NNC(N)=S)c2ccccc12,.,-2,82*,7,16
CCOC(=O)C1CCN(C(=O)c2cc3c(=O)n4ccccc4nc3s2)CC1,1,-3,-1,-3,-8
CSC1=N/C(=C\c2ccccc2)C(=O)N1C,-4,-2,40*,3,-13
O=C(CN1C(=O)S/C(=C\c2cc(Cl)c(O)c(Cl)c2)C1=O)Nc1ccccc1,0,76*,0,-17,-10
SMILES,Mtb BioA inh,FadD28 FP inh,PfHsp40 yeast,Y pestis TopoI,PrP 5UTR inh
CCOC(=O)c1c(/N=C/c2c(O)n(-c3ccc(F)cc3)c(=S)[nH]c2=O)sc2c1CCCC2,.,0,41*,5,-12
C[C@@H]1CN([C@H](C)CO)C(=O)c2cc(-c3ccncc3)cnc2O[C@@H]1CN(C)C(=O)C1CC1,1,.,.,.,.
COc1ccc(Br)cc1C(=O)NCc1cccnc1,1,-2,34*,4,-8
COc1ccc(/C=N/Nc2cc(C)nc(-n3nc(C)cc3C)n2)c(OC)c1,.,1,178*,16,8
C[C@H]1CN([C@@H](C)CO)C(=O)c2cc(-c3ccncc3)cnc2O[C@@H]1CN(C)Cc1ccc(F)cc1,0,.,.,.,.
C=CCn1c(-c2cc(-c3ccc(C)cc3)nc3ccccc23)n[nH]c1=S,.,-6,414*,20,-39
Cn1cc(C(=O)OCC(=O)NC2(C#N)CCCC2)c2ccccc21,-2,-1,66*,-1,-18
